In ChEMBL document CHEMBL3988442, “University of Dundee, Small-Polar-MMV Screening Library” (2021):
For some assays here: Potency and affinity values are given separately.

Key:
Parameters in all cases: scale not given: direction of the effect not stated beside the values
[1] = target: Protein translocase subunit SecA (Escherichia coli (strain K12)) (UniProt P10408); test: Assay to Identify E. coli SecA ATPase Inhibitors; format: functional; conditions: 30 µM
[2] = target: T1, Ubiquitin-activating enzyme e1, putative (Leishmania donovani (strain BPK282A1)) (UniProt E9BSI1); test: Leishmania donovani Ubiquitin Activating Enzyme (LdE1); format: functional; conditions: 30 µM
T1 sequence (whole entry): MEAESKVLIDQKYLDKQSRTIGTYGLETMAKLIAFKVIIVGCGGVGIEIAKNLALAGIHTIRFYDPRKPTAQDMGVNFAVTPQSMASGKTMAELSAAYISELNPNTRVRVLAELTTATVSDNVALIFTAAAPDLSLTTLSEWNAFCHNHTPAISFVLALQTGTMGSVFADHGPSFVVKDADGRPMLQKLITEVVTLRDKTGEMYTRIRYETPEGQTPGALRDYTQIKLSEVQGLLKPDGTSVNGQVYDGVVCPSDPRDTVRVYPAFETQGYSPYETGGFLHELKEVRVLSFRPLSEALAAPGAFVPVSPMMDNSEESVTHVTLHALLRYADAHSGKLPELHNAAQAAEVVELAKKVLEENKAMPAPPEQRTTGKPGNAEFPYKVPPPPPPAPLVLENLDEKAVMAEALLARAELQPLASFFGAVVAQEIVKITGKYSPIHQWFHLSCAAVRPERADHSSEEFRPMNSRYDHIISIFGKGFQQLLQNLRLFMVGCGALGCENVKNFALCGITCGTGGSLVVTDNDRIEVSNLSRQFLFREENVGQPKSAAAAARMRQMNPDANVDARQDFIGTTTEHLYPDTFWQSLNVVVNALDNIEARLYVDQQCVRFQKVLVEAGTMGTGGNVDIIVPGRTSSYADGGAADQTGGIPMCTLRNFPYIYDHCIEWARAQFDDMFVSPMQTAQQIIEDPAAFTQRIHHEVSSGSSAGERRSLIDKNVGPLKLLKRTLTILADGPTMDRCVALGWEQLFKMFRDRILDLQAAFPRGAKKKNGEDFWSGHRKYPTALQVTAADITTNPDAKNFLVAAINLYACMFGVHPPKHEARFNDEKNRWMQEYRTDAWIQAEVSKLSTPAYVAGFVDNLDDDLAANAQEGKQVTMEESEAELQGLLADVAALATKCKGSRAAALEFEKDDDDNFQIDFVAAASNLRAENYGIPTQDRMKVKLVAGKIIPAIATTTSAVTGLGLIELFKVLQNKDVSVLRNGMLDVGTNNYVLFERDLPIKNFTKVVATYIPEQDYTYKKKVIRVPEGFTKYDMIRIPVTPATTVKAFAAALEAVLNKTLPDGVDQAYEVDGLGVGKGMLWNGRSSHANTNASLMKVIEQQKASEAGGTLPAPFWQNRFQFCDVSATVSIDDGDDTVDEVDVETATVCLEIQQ

[3] = target: Sialic acid-binding Ig-like lectin 9 (Homo sapiens) (UniProt Q9Y336); test: Hs-Siglec9 ALPHAscreen SOP 20170721; conditions: 10 µM
Sialic acid-binding Ig-like lectin 9 (Homo sapiens), sequence (Q9Y336 whole entry): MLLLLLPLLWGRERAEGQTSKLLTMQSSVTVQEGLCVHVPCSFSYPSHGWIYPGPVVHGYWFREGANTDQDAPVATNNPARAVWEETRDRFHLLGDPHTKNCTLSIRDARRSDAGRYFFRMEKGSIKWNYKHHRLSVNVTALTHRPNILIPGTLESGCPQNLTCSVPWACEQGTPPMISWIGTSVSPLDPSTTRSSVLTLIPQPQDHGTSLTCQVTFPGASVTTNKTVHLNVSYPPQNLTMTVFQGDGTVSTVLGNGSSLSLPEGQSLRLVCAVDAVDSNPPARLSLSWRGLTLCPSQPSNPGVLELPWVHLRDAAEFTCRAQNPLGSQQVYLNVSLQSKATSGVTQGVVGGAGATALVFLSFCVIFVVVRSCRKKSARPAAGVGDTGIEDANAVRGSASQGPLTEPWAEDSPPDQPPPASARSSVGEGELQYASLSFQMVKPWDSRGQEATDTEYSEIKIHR

Trypanosoma cruzi = test: Trypanosoma cruzi phosphomannomutase and mannose-1-phosphate guanylyltransferase assay; format: functional; conditions: 10 µM
[4] = target: T2, Arginase-2, mitochondrial (Homo sapiens) (UniProt P78540); test: in vitro enzyme assay to detect the production of urea directly proportional to the activity of Arginase II; format: functional; conditions: 33.3 µM; also: in the data most compounds retested in dose-response had high values
T2 sequence (whole entry): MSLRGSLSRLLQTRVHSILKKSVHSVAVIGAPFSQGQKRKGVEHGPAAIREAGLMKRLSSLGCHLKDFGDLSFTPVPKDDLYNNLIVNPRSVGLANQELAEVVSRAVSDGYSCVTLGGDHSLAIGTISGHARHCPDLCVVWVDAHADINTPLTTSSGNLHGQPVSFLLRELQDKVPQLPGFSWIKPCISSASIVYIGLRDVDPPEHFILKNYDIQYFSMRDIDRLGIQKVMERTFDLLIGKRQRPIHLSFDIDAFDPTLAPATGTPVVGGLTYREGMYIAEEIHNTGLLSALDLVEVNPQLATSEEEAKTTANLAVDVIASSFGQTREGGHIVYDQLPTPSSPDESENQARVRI

[5] = target: T3, Proteasome subunit beta (Trypanosoma cruzi) (UniProt O96673); test: Trypanosoma cruzi proteasome chymotrypsin-like activity (TcProtChymo) assay.; also: in the data most compounds retested in dose-response had high values; format: functional; conditions: 9.37 µM
T3 sequence (whole entry): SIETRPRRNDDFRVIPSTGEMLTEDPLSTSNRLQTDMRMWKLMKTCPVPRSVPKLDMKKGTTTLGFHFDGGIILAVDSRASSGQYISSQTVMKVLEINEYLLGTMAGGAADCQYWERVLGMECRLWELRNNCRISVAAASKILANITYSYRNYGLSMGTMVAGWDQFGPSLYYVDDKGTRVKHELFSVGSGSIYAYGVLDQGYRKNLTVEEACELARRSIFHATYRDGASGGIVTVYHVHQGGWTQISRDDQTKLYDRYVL

Homo sapiens = species on record: Homo sapiens; test: To identify inhibition of the IFN signalling (Jak-Stat) pathway via expression of an eGFP reporter gene under the control of an IFN-stimulated response element (ISRE) containing MxA promoter.; format: functional; conditions: 30 µM
[6] = target: T4, Tyrosyl-tRNA synthetase, putative (Trypanosoma cruzi (strain CL Brener)) (UniProt Q4DSP6); test: Trypanosoma cruzi tyrosyl tRNA synthetase (TcYRS) _High Tyrosine SOP; format: functional; conditions: 30 µM; also: in the data most compounds retested in dose-response had high values
T4 sequence (whole entry): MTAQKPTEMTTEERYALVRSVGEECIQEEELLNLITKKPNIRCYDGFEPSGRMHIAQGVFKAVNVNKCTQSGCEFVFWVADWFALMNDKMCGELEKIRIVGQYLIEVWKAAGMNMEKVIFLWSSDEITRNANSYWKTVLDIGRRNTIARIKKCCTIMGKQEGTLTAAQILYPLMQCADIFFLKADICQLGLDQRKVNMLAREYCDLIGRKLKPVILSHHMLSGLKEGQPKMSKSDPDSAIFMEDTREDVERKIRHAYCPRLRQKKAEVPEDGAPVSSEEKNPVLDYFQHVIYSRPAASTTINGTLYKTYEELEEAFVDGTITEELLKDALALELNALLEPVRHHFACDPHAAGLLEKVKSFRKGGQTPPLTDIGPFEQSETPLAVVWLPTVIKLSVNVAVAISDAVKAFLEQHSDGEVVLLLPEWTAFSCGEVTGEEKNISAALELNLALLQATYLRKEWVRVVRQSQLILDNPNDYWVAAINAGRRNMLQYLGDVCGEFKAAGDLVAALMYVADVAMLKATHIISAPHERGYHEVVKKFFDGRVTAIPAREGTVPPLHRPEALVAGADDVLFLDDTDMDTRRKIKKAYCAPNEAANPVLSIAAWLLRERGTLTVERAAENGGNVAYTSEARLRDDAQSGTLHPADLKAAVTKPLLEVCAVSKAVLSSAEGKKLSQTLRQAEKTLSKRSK

[7] = target: T4, Tyrosyl-tRNA synthetase, putative (Trypanosoma cruzi (strain CL Brener)); test: Trypanosoma cruzi tyrosyl tRNA synthetase (TcYRS) SOP; format: functional; conditions: 30 µM
[8] = target: Chromo domain-containing protein 1 (Saccharomyces cerevisiae (strain ATCC 204508 / S288c) (Baker's yeast)) (UniProt P32657); test: ScCHD-1 Enzyme Inhibition Assay; format: functional; conditions: 30 µM; also: in the data most compounds retested in dose-response had high values
Chromo domain-containing protein 1 (Saccharomyces cerevisiae (strain ATCC 204508 / S288c) (Baker's yeast)), sequence (P32657 whole entry, the tested form may be a part): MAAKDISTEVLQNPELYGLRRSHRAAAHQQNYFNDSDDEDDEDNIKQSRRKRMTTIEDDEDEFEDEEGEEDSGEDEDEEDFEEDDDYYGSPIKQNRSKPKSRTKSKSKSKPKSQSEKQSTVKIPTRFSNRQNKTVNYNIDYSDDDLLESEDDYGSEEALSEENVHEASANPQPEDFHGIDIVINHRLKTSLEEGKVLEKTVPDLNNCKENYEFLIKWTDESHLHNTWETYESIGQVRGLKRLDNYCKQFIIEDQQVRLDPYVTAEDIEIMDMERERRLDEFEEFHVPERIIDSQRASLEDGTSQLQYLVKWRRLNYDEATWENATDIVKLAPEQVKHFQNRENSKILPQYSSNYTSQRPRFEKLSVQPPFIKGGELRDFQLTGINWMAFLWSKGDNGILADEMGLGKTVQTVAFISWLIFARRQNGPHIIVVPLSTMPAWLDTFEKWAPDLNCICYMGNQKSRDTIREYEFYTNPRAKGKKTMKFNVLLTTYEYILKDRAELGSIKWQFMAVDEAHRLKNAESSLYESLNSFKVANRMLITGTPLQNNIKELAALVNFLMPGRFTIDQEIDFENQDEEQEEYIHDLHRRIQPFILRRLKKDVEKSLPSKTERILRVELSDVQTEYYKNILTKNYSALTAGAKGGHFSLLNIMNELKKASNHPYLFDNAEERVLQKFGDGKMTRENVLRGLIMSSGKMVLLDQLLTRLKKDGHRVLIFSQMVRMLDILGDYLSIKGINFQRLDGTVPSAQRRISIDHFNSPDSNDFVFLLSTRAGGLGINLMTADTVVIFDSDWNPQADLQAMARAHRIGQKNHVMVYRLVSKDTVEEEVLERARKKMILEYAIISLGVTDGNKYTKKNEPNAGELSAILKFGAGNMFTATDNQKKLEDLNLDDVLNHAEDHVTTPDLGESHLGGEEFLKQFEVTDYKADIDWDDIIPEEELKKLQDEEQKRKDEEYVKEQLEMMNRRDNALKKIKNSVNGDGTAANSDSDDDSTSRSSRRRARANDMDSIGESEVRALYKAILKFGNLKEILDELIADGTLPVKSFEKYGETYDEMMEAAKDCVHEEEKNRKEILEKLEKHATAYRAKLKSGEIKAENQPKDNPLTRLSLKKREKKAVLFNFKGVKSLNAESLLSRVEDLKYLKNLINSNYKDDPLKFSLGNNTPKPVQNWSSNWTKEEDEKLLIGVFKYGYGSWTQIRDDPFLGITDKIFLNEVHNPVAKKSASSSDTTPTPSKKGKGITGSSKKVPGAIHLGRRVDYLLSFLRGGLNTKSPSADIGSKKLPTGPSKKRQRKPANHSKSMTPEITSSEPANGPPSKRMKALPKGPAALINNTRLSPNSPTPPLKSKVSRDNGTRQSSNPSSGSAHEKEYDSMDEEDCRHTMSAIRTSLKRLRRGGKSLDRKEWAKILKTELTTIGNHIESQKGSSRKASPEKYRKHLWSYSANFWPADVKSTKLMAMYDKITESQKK

Protein translocase subunit SecA (Escherichia coli (strain K12)), sequence (P10408 whole entry): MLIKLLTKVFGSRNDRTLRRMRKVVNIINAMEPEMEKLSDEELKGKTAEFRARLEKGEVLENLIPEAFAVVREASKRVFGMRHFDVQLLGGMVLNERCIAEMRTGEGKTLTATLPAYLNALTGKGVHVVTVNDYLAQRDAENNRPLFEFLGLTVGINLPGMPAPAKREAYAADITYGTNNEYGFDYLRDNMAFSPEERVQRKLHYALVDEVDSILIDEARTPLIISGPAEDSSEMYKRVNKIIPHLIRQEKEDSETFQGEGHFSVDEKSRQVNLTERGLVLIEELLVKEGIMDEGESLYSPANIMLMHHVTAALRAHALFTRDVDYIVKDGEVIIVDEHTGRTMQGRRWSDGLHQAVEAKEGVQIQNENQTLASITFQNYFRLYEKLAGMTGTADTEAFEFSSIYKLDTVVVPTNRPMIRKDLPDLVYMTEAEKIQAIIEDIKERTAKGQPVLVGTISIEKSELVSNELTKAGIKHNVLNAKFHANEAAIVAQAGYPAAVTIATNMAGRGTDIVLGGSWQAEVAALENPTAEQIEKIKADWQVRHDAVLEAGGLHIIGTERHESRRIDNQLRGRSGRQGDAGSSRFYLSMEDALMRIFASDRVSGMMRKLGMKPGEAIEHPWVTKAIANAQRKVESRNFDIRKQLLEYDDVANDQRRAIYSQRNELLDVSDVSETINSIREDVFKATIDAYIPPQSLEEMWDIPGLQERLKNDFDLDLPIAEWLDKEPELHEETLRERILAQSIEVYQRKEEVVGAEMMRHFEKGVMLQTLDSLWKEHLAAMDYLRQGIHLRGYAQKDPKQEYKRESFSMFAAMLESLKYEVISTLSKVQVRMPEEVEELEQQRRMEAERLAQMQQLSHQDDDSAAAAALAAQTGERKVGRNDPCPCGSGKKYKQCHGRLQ

Compound | Percent Effect [1] [%] | Percent Effect [2] [%] | Percent Effect [3] [%] | Percent Effect (Trypanosoma cruzi) [%] | Percent Effect [4] [%] | Percent Effect [5] [%] | Percent Effect (Homo sapiens) [%] | Percent Effect [6] [%] | Percent Effect [7] [%] | Percent Effect [8] [%]
CCOc1ncccc1C(=O)N1CCCC(c2nccn2CCOC)C1 (stereo not given) | -8.34 | 5.41 | 1.4 | -1.26 | -3.85 | 12.2 | 9.33 | 3.72 | 12.2 | 2.21
Cn1cc(NC(=O)N2CCC(c3ccccc3)CC2)ccc1=O | -1.84 | 51.3 | 4.28 | 8.92 | 9.43 | 2.3 | 23 | 0.478 | 6.02 | 1.81
Cc1nn(C)c(N(C)C)c1CNCCCN(C)S(C)(=O)=O | -1.22 | 12.8 | -8.74 | -3.47 | 5.33 | 10.2 | 4.19 | 2.39 | 18.1 | -3.07
CCc1ccc(O)c(C(=O)NC2CCN(C(=O)OC)CC2)c1 | 0.0182 | 15.4 | -8.93 | -4.79 | 4.51 | 5.89 | 36.6 | 5.26 | 13.2 | -4.89
CN(C)CC1CN(Cc2coc(-c3cccs3)n2)CCO1 (stereo not given) | -1.09 | 13.3 | -3.06 | -2.41 | 2.22 | 11.8 | 15.3 | -0.526 | 5.13 | -10.9
CNc1nc2c(s1)C(=O)CN(C(=O)NCc1ccccc1)C2 | -2.61 | 8 | -5.95 | -8.84 | 5.32 | 9.41 | 15.2 | 1.58 | 2.56 | -6.84
CCn1cc2c(n1)C(COC)CN(C(=O)COc1ccccc1C)C2 (stereo not given) | -5.08 | -3.9 | 1.02 | -5.16 | -13.4 | 11 | 4.86 | 2.63 | 5.13 | 2.06
O=C1NCCN(CC2CC2)C12CCN(Cc1ccco1)CC2 | -2.83 | 9.09 | -15.9 | -9.45 | 2.83 | 18.8 | 10.4 | 2.63 | -2.56 | -3.23
COCc1nc(C(=O)N2CCCC(n3cccn3)C2)cs1 (stereo not given) | -1.77 | 13 | 6.57 | -4.29 | 2.25 | 8.6 | -4.23 | 2.94 | 16.5 | -6.38
Cc1cnn(CC2CCCN2C(=O)c2ccc(C(N)=O)cn2)c1 (stereo not given) | -5 | 15.4 | 2.02 | 5.92 | 2.05 | 9.47 | 12.1 | 0.478 | 13.2 | -6.88
COc1ccc(CNCc2ccnc(N3CCCCC3)c2)cc1OC | -2.73 | -2.56 | 3.59 | 4.22 | 2.87 | -1.62 | 25.8 | 3.35 | 1.21 | -2.92
CCc1cc(C(F)(F)F)c2c(C)nn(CC(=O)O)c2n1 | 2.1 | 9.33 | -6.26 | -4.14 | 9.29 | 11 | 15.7 | 1.06 | 10 | -20.4
O=C1CO[C@@H]2CN(Cc3cccs3)C[C@H]2N1CC1CC1 | -6.35 | 19.5 | -2.08 | 2.04 | 1.62 | 13.9 | -6.77 | 13.2 | 17.9 | -0.629
CNc1cncc(C2CCCN2Cc2c[nH]cn2)n1 (stereo not given) | -0.293 | 9.33 | -0.612 | -4.14 | 2.21 | 7.88 | 5.77 | 5.29 | 15 | -25.9
CCC(=O)N1CCC(O)(c2ncc(OC)nc2OC)CC1 | -1.18 | 9.33 | 3.93 | -3.55 | 3.1 | 9.03 | 8.31 | 5.29 | 7.5 | -17.1
COCCN1C[C@H]2[C@@H](C1)N(C(=O)c1cccs1)CC[C@H]2OC | -5.76 | -108 | 1.61 | 7.11 | -6.07 | 4.5 | -13.9 | 1.58 | 7.69 | 1.4
O=C(c1ccc(F)cc1)N1CCC2(CCCN2CC2CC2)CC1 | -2.9 | 9.09 | -6.13 | -6.57 | 5.94 | 14 | 11.5 | 0.966 | 0 | -3.47
c1ccc(-n2ccc(CN3CCCC3Cn3cccn3)n2)cc1 (stereo not given) | -2.21 | -49.4 | 9.5 | -5.97 | -7.17 | 8.25 | 11.5 | 0 | -11.8 | 3.12
O=c1[nH][nH]cc1-c1ccnc(NCCN2CCCC2)n1 | 3.78 | 10.7 | -2.82 | -4.82 | -8.87 | 7.38 | 13.2 | -4.74 | -5.13 | -14.5
Cc1cccc(N2CCN(C(=O)Nc3cnn(CC(N)=O)c3)CC2)c1 | 0.381 | 20.5 | -9.92 | 5.73 | 6.56 | 1.28 | -6.7 | 4.31 | 25.3 | -4.54
CN(C)S(=O)(=O)N1CC[C@]2(C[C@H](Oc3ncccc3F)CO2)C1 | -1.29 | 1.3 | 10.8 | 0.0974 | 0 | 1.15 | -1.45 | 4.74 | 5.13 | 14.3
CC(C)c1cc(N2CCN(c3ccc(O)cc3)CC2)n2nccc2n1 | -0.0494 | 5.41 | 0.937 | -0.873 | 5.25 | 19.7 | 0.905 | 27.1 | 34.1 | -3.77
COc1cc(C)nc(N2CCN(C(=O)CN(C)C3CC3)CC2)n1 | -5.5 | 7.69 | -4.33 | -3.1 | -1.23 | 2.99 | 28.9 | -1.44 | 8.43 | 0.147
